Experiment [1] in a line: Cell Viability - HepG2 (AID 433; calls by dose curve;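 further: potency means the concentration at half of the fitted maximal effect; cells exposed to compound for 40 hours; potency for ATP loss meaning cytotoxicity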). Particulars: qHTS. In a few lines: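 ATP luminescence (CellTiter-Glo) after 40 h compound exposure, 37 °C, HepG2, 1500 cells/well, complete medium. Normalized: DMSO = basal, 100 uM tamoxifen = 100% inhibition. AC50 via standard Hill equation.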
Background: In qHTS, concentration-response curves come from the screen itself.

Experiment [2] can be described thus: Cell Viability - NIH 3T3 (AID 541).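 Further: cells exposed to compound for 40 hours; plate controls were DMSO alone for no effect and tamoxifen positive control for full effect; nearly all actives have a fitted effect of over 25% in size.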 Conditions: NIH 3T3 cell viability, qHTS; activity change, negative = cytotoxicity: at 92.2 µM (top of the series). In a few lines:
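AC50 values reflect concentration-dependent loss of intracellular ATP in NIH 3T3 cells after 40 hr treatment in complete culture medium, quantified by luciferase-based luminescence.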

A short description of experiment [3]: Cell Viability - HUV-EC-C (AID 542).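 Further: cells exposed to compound for 40 hours; on the % scale 0 is the no-effect control and ±100 the full control effect; nearly all actives have a fitted effect of over 35% in size.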 Particulars: HUV-EC-C endothelial cell viability, qHTS; series mostly up to 92.2 µM. In a few lines:
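Decrease in cellular ATP, quantified by luciferase luminescence, reflects toxicity in normal human vascular endothelial HUV-EC-C cells given compound for 40 hr in complete culture medium. Values are AC50s from concentration-response curves.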

Experiment [4] in a line: Cell Viability - Renal Proximal Tubule (AID 545).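 Further: cells exposed to compound for 40 hours; nearly all actives have a fitted effect of over 40% in size.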 Conditions: renal proximal tubule cells viability; series mostly up to 91.7 µM. In a few lines: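 Rat kidney proximal tubule cells, freshly isolated; 1000 cells/well, 5 hr settle, compound 40 hr 37 °C. CellTiter-Glo 20 min RT, luminescence read. AC50 by standard Hill fit.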
Experiment [5] in a line: Cell Viability - Mesenchymal (AID 546).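 Further: cells exposed to compound for 40 hours before reading.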 Particulars: mesenchymal cells viability, qHTS; series mostly up to 91.7 µM. In a few lines:
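Human kidney mesenchymal cells from normal renal glomeruli, 1000 cells/well, rested 5 hr at 37 °C, then treated 40 hr at 37 °C in complete medium. Cellular ATP read by CellTiter-Glo luminescence; AC50 from Hill-equation fits.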

Experiment [6] can be described thus: Cellular Toxicity (caspase-3) HUV-EC-C (AID 656). Conditions: HUV-EC-C cells, caspase-3 activation (apoptosis), vehicle = 0, 100 µM tamoxifen = 100%; series mostly up to 92.2 µM. In a few lines: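 Luminescent caspase-3/7 activation (aminoluciferin substrate cleavage) in HUV-EC-C cells after 16 hr compound exposure, 37°C. Signal normalized to DMSO basal and 100 uM tamoxifen as 100%; AC50 from concentration-response fitted with the Hill equation.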

Experiment [7] is described as follows: Cellular Toxicity (caspase-3) SHSY5Y (AID 657).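 Further: cells exposed to compound for 16 hours at 37 °C.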 Particulars: SH-SY5Y caspase-3 activation, DMSO zero, 10 µM staurosporine = 100%; series mostly up to 91.7 µM. In a few lines: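 Luminescent caspase-3/7 readout (aminoluciferin release) in SH-SY5Y cells after 16 h compound exposure in complete medium. Activity scaled between DMSO basal and 10 uM staurosporine as 100%; concentration-response fitted to Hill equation for AC50.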

The nature of experiment [8]: Cellular Toxicity (caspase-3) Mesangial (AID 660).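 Further: combined caspase 3 and 7 activity read by Caspase-Glo luminescence; cells exposed to compound for 16 h before the caspase read.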 Particulars: mesangial cells, normalized: DMSO 0%, 100 µM tamoxifen 100%; series mostly up to 91.7 µM. In a few lines: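 Concentration-response qHTS: compound-induced rise in caspase 3/7 luminescence in human mesangial cells after 16 h, normalized to DMSO and 100 uM tamoxifen controls.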
The nature of experiment [9]: Cellular Toxicity (caspase-3) Renal Proximal Tubule (AID 667).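 Further: cells exposed to compound for 16 hours at 37 °C before detection; 0% = DMSO basal and 100% = 10 µM staurosporine.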 Particulars: renal proximal tubule cells; series mostly up to 91.7 µM. In a few lines: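 Luminescent caspase 3/7 signal from peptide-aminoluciferin cleavage measures apoptosis in freshly isolated rat kidney proximal tubule cells after 16 h compound exposure. Concentration-response data are normalized to DMSO and 10 uM staurosporine, and AC50 values come from Hill equation fits.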

The nature of experiment [10]: Cell Viability - LYMP2-003 (AID 965).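 Further: cells exposed to compounds for 24 h before reading; nearly all actives have a fitted effect of over 50% in size.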 Further: potency means the concentration at half of the fitted maximal effect.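 On activity change, negative = cytotoxicity: 0% = DMSO only and full effect = 92 µM tetraoctylammonium bromide.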 Particulars: LYMP2-003 lymphoblastoid cell viability; series mostly up to 92.2 µM. In a few lines:
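CellTiter-Glo luminescence (cellular ATP) after 24 h compound exposure at 37 C in complete medium; 2500 cells/well, 5 h settling beforehand. Concentration-response fitted to standard Hill equation for AC50. Tetraoctylammonium bromide served as positive control.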

Experiment [11] is described as follows: Cell Viability - LYMP2-011 (AID 969). Further: nearly all actives have a fitted effect of over 60% in size. Further: potency means the concentration at half of the fitted maximal effect. Particulars: LYMP2-011 lymphoblastoid cells viability; series mostly up to 92.2 µM. In a few lines: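 Acute toxicity is scored as a concentration-dependent drop in intracellular ATP of a human lymphoblastoid line after 24 hr treatment. Values are AC50s modeled with the Hill equation.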
Experiment [12] is described as follows: Cell Viability - LYMP2-013 (AID 970). Further: nearly all actives have a fitted effect of over 55% in size. Further: potency means the concentration at half of the fitted maximal effect. Particulars: LYMP2-013 lymphoblastoid cells viability; series mostly up to 92.2 µM. In a few lines: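 Acute toxicity was measured in human lymphoblastoid cells (2500/well) exposed to compound titrations for 24 hr, with ATP luminescence (CellTiter-Glo) as read-out and AC50 fitted by Hill equation.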
Experiment [13] can be described thus: Cell Viability - LYMP2-023 (AID 975).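 Further: cells exposed to compound for 24 hours at 37 °C; nearly all actives have a fitted effect of over 55% in size.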 Further: potency means the concentration at half of the fitted maximal effect.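 On activity change, negative = cytotoxicity: cellular ATP measured by luciferase luminescence as viability proxy; plate controls were DMSO only for no effect and 92 µM tetraoctylammonium bromide control for full effect.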 Particulars: LYMP2-023 lymphoblastoid cell viability; series mostly up to 92.2 µM. In a few lines: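 Concentration-dependent drop in intracellular ATP measures acute cytotoxicity in a human lymphoblastoid line treated for 24 hours in complete culture medium. AC50 values are taken from Hill-equation fits of qHTS data.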

Experiment [14] is described as follows: Cell Viability - LYMP2-024 (AID 988).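 Further: cells exposed to compound for 24 hr at 37 °C; nearly all actives have a fitted effect of over 60% in size.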 Further: potency means the concentration at half of the fitted maximal effect.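 On activity change, negative = cytotoxicity: plate controls were DMSO only for no effect and 92 µM tetraoctylammonium bromide for full effect.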 Conditions: LYMP2-024 lymphoblastoid cell viability; series mostly up to 92.2 µM. In a few lines: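 Acute toxicity is measured as concentration-dependent loss of intracellular ATP in a human lymphoblastoid line treated 24 hours at 37 C. Luciferase luminescence quantifies ATP; AC50 values come from standard Hill-equation modelling.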

In experiment [15] the target is Peroxisome proliferator-activated receptor delta (Homo sapiens) (UniProt Q03181). Nature of the experiment: qHTS assay for small molecule agonists of peroxisome proliferator-activated receptor delta signaling (AID 588534; calls by dose curve;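 further: 0% = DMSO basal wells and 100% = positive control agonist at 10 µM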). Particulars: HEK293T PPARdelta-UAS-bla, beta-lactamase ratio, 18 h; series mostly up to 76.7 µM. In a few lines:
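Reporter cells were plated and held 5 hrs at 37 C before compounds were added. After 18 hrs at 37 C, CCF4 dye was loaded for 2 hrs at RT and fluorescence measured.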

The target of experiment [16] is Vitamin D3 receptor (Homo sapiens) (UniProt P11473). Nature of the experiment: qHTS assay for small molecule antagonists of vitamin D receptor signaling (AID 588541; calls by dose curve;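 further: receptor activated by calcitriol during compound treatment; on the % scale 0 is the no-effect control and ±100 the full control effect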). Particulars: HEK293T VDR-UAS-bla, beta-lactamase ratio, antagonist mode; series mostly up to 76.7 µM. In a few lines:
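VDR-UAS-bla HEK293T cells in 2% charcoal-stripped FBS were stimulated with 1-alpha,25-dihydroxyvitamin D3 (3 nM final) plus compound for 16 h at 37 C. The beta-lactamase CCF4 readout was normalized to 50 nM agonist and DMSO, and Hill fits gave IC50.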

A short description of experiment [17]: qHTS assay for small molecule activators of the p53 signaling pathway (AID 651743; active means well fitted activation curve with a large enough effect in the signal ratio, not every such curve was filed as active; the % refers to the signal ratio; further: % of control where 0% means no effect). Conditions: HCT-116 p53RE-bla, beta-lactamase FRET ratio, 16 h; activation: active compounds read high. In a few lines:
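HCT-116 p53RE-bla, 4,000 cells/well; 5 h settle; cpd/DMSO 16 h, 37 C; LiveBLAzer B/G 2 h RT; fluorescence intensity.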

Experiment [18] addresses Tumor necrosis factor (Homo sapiens) (UniProt P01375). Nature of the experiment: qHTS assay to identify small molecules that stimulate Tumor Necrosis Factor-alpha (TNF-alpha) secretion (AID 651757; active means well fitted curve in the direction sought with a large enough effect in the signal ratio; the % refers to the signal ratio; further: 0% is about no effect). Particulars: Human cells, HTRF 665/615 ratio; series mostly up to 92.2 µM. In a few lines: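 Secreted TNF-alpha from compound-treated THP-1 cells (17 hrs, 37 C) was quantified with a homogeneous time-resolved fluorescence antibody assay.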

A short description of experiment [19]: qHTS assay for small molecule activators of the human pregnane X receptor (PXR) signaling pathway (AID 720659; call rule not given here; further: 0% is about no effect). Particulars: DPX-2 HepG2 CYP3A4-luciferase, 24 h; series mostly up to 92.3 µM.
Experiment [20] is described as follows: Cell Viability - LYMP2-010 (AID 981).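 Further: cells exposed to compound for 24 hours at 37 °C; nearly all actives have a fitted effect of over 55% in size.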 Further: potency means the concentration at half of the fitted maximal effect. Particulars: LYMP2-010 lymphoblastoid cell viability, qHTS; series mostly up to 92.2 µM. In a few lines:
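Acute toxicity is scored as a concentration-dependent loss of cellular ATP in human lymphoblastoid cells after 24 hr compound exposure in complete medium. Tetraoctylammonium bromide is the positive control.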

SMILES strings stand for the structures. “And” between values parts separate entries of the source, which are not always exact repeats. Equal values may be shown once. Values without a mark were called inactive. Results filed as inconclusive are left out. The source made the active and inactive calls. Unless noted, the call rests on the fitted dose curve; in most records, active means well fitted curve in the direction sought with a large enough effect; inconclusive means small, poorly fitted or top-dose-only effect, or another doubt; inactive means no such curve, though single readings can be large; an effect the other way counts as inactive or inconclusive.

Sequence of Vitamin D3 receptor (Homo sapiens) (P11473 whole entry, looked up): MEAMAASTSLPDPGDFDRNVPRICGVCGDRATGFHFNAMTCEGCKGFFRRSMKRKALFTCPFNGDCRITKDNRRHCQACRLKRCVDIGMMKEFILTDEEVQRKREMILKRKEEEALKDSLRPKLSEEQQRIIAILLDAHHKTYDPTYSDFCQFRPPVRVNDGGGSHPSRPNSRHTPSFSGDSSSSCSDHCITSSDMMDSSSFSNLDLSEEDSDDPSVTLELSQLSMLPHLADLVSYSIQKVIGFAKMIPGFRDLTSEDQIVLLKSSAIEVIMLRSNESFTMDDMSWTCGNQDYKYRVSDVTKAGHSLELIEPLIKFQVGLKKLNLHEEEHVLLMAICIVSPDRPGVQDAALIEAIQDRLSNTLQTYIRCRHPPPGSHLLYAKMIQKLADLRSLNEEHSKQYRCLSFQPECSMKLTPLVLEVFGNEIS
Sequence of Tumor necrosis factor (Homo sapiens) (P01375 whole entry, looked up): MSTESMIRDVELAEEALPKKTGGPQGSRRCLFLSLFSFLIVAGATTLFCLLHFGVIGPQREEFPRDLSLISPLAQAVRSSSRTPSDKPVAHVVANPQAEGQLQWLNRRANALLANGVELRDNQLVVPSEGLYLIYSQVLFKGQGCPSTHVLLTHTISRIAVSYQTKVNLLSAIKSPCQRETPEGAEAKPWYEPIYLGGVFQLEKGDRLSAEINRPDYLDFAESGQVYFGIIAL
Sequence of Peroxisome proliferator-activated receptor delta (Homo sapiens) (Q03181 whole entry, looked up): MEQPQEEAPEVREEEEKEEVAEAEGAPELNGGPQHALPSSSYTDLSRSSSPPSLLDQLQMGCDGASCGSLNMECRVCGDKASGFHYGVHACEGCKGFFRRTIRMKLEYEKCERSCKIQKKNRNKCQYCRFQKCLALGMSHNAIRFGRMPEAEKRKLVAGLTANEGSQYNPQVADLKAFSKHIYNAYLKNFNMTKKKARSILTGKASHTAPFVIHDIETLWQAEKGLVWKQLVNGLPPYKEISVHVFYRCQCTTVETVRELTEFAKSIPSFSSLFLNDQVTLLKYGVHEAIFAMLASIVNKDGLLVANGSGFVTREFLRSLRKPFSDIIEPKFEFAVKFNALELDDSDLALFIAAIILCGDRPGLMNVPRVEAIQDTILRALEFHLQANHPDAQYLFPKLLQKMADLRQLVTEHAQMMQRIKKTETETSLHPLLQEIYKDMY

For the compound `ClP(Cl)(Cl)(Cl)Cl`, the Potency in experiment [1] was above 92 µM. Further, the Potency result in experiment [2], in experiment [3], in [5], in experiment [10], in experiment [11] and in experiment [12] was “inactive” each time. Moreover, the Potency result in experiment [13] and in [14] was “inactive” each time. Moreover, the result in [4], in [6], in [7], in [8], in [9] and in experiment [15] was inactive. Besides, the outcome in experiment [16], in experiment [18] and in experiment [19] was inactive. In experiment [17], the activation is -1.29%.

Regarding `CC12CC1(C)C(=O)N(c1cc(Cl)cc(Cl)c1)C2=O` (stereo not given), the Potency entry in [2], in experiment [5], in experiment [10], in [11], in experiment [12] and in experiment [13] was “inactive” throughout. Also, the Potency entry in experiment [14] is “inactive”. In addition, the result in experiment [4], in experiment [6], in [7], in experiment [8], in experiment [9] and in experiment [15] was inactive. In addition, the outcome in [16] and in experiment [18] was inactive. Moreover, in experiment [17], the activation is 3.14%.

Turning to `CCN(CC)CCO`, the Potency in [1] was above 92 µM. Moreover, the Potency result in [2], in experiment [3], in [5], in [10], in experiment [11] and in experiment [12] was “inactive” in each case. Besides, the Potency result in experiment [13], in experiment [20] and in [14] was “inactive” each time. Further, the compound was called inactive in [7], in experiment [8], in [9], in experiment [15], in experiment [18] and in experiment [19]. Further, in experiment [17], the activation is 0.771%.

Regarding `CN1CSC(=S)N(C)C1`, the Potency was above 92 µM in experiment [1]; 31.6 µM (active) in experiment [10]; 39.8 µM (active) in [11]; 39.8 µM (active) in [12]; 39.8 µM (active) in experiment [13]; 20 µM (active) in experiment [20]. Besides, in experiment [14], the Potency is 12.6 µM (active). Besides, the Potency result in experiment [5] is “inactive”. Also, the call in experiment [6], in experiment [7], in [9], in experiment [15], in [16] and in experiment [18] was inactive. In addition, the activation in experiment [17] is 0.178% and -0.711%.

`CC1CC(=O)O1` (stereo not given): the Potency entry in [2], in experiment [3], in experiment [10], in [12], in experiment [13] and in experiment [20] was “inactive” each time. Besides, in experiment [14], the Potency result is “inactive”. The call in experiment [4], in experiment [7], in [8], in [15], in [16] and in experiment [18] was inactive. Moreover, the compound was classed as inactive in [19].

For the compound `C=CCO`, the Potency in [1] was above 92 µM. Besides, the Potency entry in experiment [2], in [3], in [5], in experiment [10], in experiment [11] and in experiment [20] was “inactive” throughout. Besides, the Potency entry in [14] was “inactive”. Moreover, the result in [4], in [6], in experiment [7], in [8], in [9] and in experiment [15] was inactive. The outcome in [18] and in experiment [19] was inactive. Further, the activation in experiment [17] was -1.01%.

As for `CCN(CC)N=O`, the Potency in experiment [1] is above 92 µM. Moreover, the Potency result in experiment [2], in [3], in experiment [5], in experiment [11], in experiment [12] and in [13] was “inactive” throughout. Further, in experiment [14], the Potency result was “inactive”. The result in experiment [4], in experiment [6], in [7], in experiment [8], in experiment [15] and in experiment [16] was inactive. Moreover, the outcome in experiment [18] and in [19] was inactive. In addition, the activation in experiment [17] was -1.39%.

Turning to `CN(C)N=O`, the Potency in experiment [1] was above 92 µM. Further, the Potency entry in experiment [2], in [5], in experiment [11], in experiment [12], in experiment [13] and in experiment [20] was “inactive” in each case. Also, the Potency entry in experiment [14] was “inactive”. Also, the result in [4], in [6], in [7], in experiment [8], in [16] and in experiment [18] was inactive. Besides, the compound was called inactive in experiment [19]. Also, the activation in [17] is -2.39%.

As to `N#CCCC#N`, the Potency in [1] was above 92 µM. For the same compound, the Potency result in [2], in experiment [5], in [10], in experiment [11], in experiment [13] and in experiment [20] was “inactive” throughout. In [14], the Potency result was “inactive”. The compound was classed as inactive in experiment [4], in experiment [6], in [7], in experiment [8], in experiment [9] and in experiment [15]. Further, the result in experiment [16], in experiment [18] and in experiment [19] was inactive. Besides, the activation in experiment [17] was -0.196%.

With `CN(C)c1ccccc1`, the Potency in experiment [1] is above 92 µM. The Potency result in experiment [2], in [3], in [10], in [11], in experiment [12] and in experiment [20] was “inactive” each time. For the same compound, the Potency result in experiment [14] is “inactive”. Also, the result in [4], in [6], in [7], in experiment [9], in experiment [16] and in [18] was inactive. Moreover, the compound was called inactive in experiment [19]. The activation in experiment [17] was -3.2%.

These data come from PubChem BioAssay (NCATS).
